Compound activity from PubChem BioAssay.
Compounds with a hit are over-represented: about 2.4% of the library has one in this group of screens.
PABP1 MLLE inh: inhibitors of PABP1 MLLE–PAM2 peptide binding, primary screen, biochemical, fluorescence polarization, FITC-PAM2, GST-MLLE; 360,000 tested, 0.36% active; inhibition, % at 20 µM; Polyadenylate-binding protein 1 (Homo sapiens), P11940; in the data active = inhibition above about 35%, passing the limit was not always enough
eIF4H FP inh: human eIF4H binding inhibitors, primary screen, translation initiation inhibitor project, biochemical, uHTS, fluorescence polarization | eIF4H fluorescence polarization binding assay | inhibition, % at 35 µM | 290,000 tested, 0.94% active;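 also: calls also rest on retests at 20 µM and on dose response follow-up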
PABP polyA inh: PABP poly(A) RNA binding inhibitors, primary screen, biochemical, fluorescence polarization, uHTS | 290,000 tested, 1% active | Polyadenylate-binding protein 1 (Homo sapiens), P11940 | calls only at 35 µM;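 also: calls also rest on retests at 20 µM and on dose response follow-up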
PHOSPHO1 inh: PubChem AID 1565. recombinant PHOSPHO1, absorbance phosphatase assay. inhibition, % at 13.3 µM. Phosphoethanolamine/phosphocholine phosphatase (Homo sapiens), Q8TCT1. 290,000 tested, 1.1% active; in the data active = inhibition above about 60%
Target sequence (Q8TCT1 whole entry, looked up): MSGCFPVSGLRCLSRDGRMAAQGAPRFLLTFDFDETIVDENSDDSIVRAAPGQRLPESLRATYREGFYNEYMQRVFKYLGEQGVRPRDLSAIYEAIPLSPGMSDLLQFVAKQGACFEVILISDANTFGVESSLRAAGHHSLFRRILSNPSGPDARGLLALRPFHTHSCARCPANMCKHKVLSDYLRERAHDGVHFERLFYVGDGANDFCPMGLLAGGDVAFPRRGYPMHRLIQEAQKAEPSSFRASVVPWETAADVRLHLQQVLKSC
Efa HMGR inh: inhibitors of E. faecalis class II HMGR, primary screen, biochemical, Enterococcus faecalis | HMG-CoA reductase (Enterococcus faecalis, mvaE) | purified E. faecalis HMGR, NADPH absorbance 340 nm kinetic | inhibition, % at 10 µM | 190,000 tested, 0.41% active | AID 1066, 2008;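 active = inhibition above a set limit, the median over all tested compounds plus 3 SD, cut at about 9.5% in these data; inconclusive = no clear call, values can overlap the other calls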;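 also: enzyme runs in reverse so mevalonate oxidation gives rising NADPH absorbance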
Each line names hits and unclear results; the compound was inactive in the other large screens. Unless noted, no rule for the calls is given here.

N=C1/C(=C\c2ccc(-c3cccc(C(=O)O)c3)o2)C(=O)N=C2SC=C(c3ccccc3)N12	eIF4H FP inh 57.6, PABP polyA inh active, PHOSPHO1 inh 80.4 (no result: Efa HMGR inh)
Cc1ccc2[nH]c3c(c2c1)CN(C(=O)CN1CCCCC1)CC3	none (no result: PABP1 MLLE inh, Efa HMGR inh)
CCC1CCCCN1S(=O)(=O)c1ccc(NC(=O)c2cccs2)cc1 (configuration not stated)	Efa HMGR inh 11
N#Cc1c(SCc2cccc(Cl)c2)sc(C(=O)c2ccccc2)c1N	PHOSPHO1 inh 62
Cc1nn(-c2ccccc2)c(C)c1/C=N/NC(=O)CSc1nc2ccccc2c(=O)n1-c1ccc(Br)cc1	none
Cc1cc(/C([O-])=C(/C(=S)Nc2ccccc2)[n+]2ccccc2)c(C)n1-c1ccccc1	eIF4H FP inh 61, PABP polyA inh active
COc1cc(NC(=O)CCc2c(C)noc2C)c(Cl)cc1C(=O)O	none (no result: eIF4H FP inh, PABP polyA inh, PHOSPHO1 inh, Efa HMGR inh)
COc1ccc(OC)c(C=NNC(=O)c2ccccc2NS(=O)(=O)c2cccs2)c1	none (no result: eIF4H FP inh, PABP polyA inh, PHOSPHO1 inh, Efa HMGR inh)
Cc1ccc(NC(=S)NNC(=O)c2cccc([N+](=O)[O-])c2)cc1Cl	PHOSPHO1 inh 74.5 (no result: Efa HMGR inh)
Cc1ccc2c(c1)C1CN(C)CCC1N2S(=O)(=O)c1ccccc1F (configuration not stated)	none (no result: eIF4H FP inh, PABP polyA inh, PHOSPHO1 inh, Efa HMGR inh)
Cc1cc(C)cc(N(CC(=O)NCc2ccccc2Cl)S(=O)(=O)c2c(C)[nH]c(=O)[nH]c2=O)c1	none (no result: Efa HMGR inh)
CO/N=C\Cc1oc(=O)c(NC(=O)c2ccccc2)cc1C(=O)OC	eIF4H FP inh 81, PABP polyA inh active
CCOc1cc(-c2ccc(N)c(OCC)c2)ccc1N	eIF4H FP inh inconclusive, PABP polyA inh active
COc1ccc(S(=O)(=O)N2CCC(C(=O)NC3CCCC3)CC2)cc1C	none (no result: Efa HMGR inh)
COc1ccc(OC)c(N/C(C)=C/C(=O)c2ccncc2)c1	eIF4H FP inh inconclusive, PABP polyA inh active (no result: Efa HMGR inh)
COc1cccc(Nc2nc(-c3sc(NC(=O)c4ccccc4)nc3C)cs2)c1	none
c1ccc2c(c1)CCN(c1nc3ccccc3n3cnnc13)C2	none
CC(=O)c1ccccn1	none (no result: eIF4H FP inh, PABP polyA inh, PHOSPHO1 inh, Efa HMGR inh)
CN(C)CCC#CC(O)(c1ccccc1)c1ccccc1	eIF4H FP inh 6.6, PABP polyA inh active
O=C(COC(=O)c1cccs1)NC1CCCC1	none (no result: Efa HMGR inh)
C/C(N)=C(/C#N)C(=O)COC(=O)CNS(=O)(=O)c1c(F)cccc1F	none
O=C1CCCC2=C1C(c1ccccn1)Nc1ccc(C(=O)c3ccccc3)cc1N2 (configuration not stated)	none
O=S1(=O)CCC(NC(=S)SCCOc2ccccc2)C1 (configuration not stated)	PABP1 MLLE inh 40
Nc1c(C(=O)N2CCCCC2)sc(=S)n1-c1ccccc1	PHOSPHO1 inh 86
CNc1ccc(Br)cc(C(=O)/C=C/c2cccc(Cl)c2Cl)c1=O	PABP polyA inh active
O=C(Cc1n[nH]c(=O)c2ccccc12)N1CCN(c2ccc(F)cc2)CC1	none
CN(C)c1ccc(N=c2sc3ccccc3n2C)cc1	PHOSPHO1 inh 94
COc1ccccc1Nc1ncc(-c2cccs2)s1	PHOSPHO1 inh 82.0
C1=CC2c3ccccc3NC(c3ccncc3)C2C1 (configuration not stated)	PHOSPHO1 inh 79
Cc1ccc(N2CCN(C(=O)c3cc(-c4ccc(F)cc4)[nH]c3C)CC2C)cc1 (configuration not stated)	eIF4H FP inh inconclusive, PABP polyA inh active (no result: Efa HMGR inh)
CNC(=S)NCCc1ccc(OC)cc1	PABP polyA inh active
COc1ccc(CNC(=O)CN(Cc2ccc(Cl)cc2)C(=O)c2csnn2)cc1	PABP1 MLLE inh 36 (no result: Efa HMGR inh)
O=[N+]([O-])c1c(NCc2ccco2)ccc2nonc12	eIF4H FP inh 123, PABP polyA inh active (no result: Efa HMGR inh)
COc1cc(/C=N\NC(=O)Cn2nnc3ccccc32)cc(OC)c1OC	none
COC(=O)[C@@H](NC(=O)c1ccc(OC2CCN(Cc3ccccn3)CC2)cc1)C(C)C	PHOSPHO1 inh 60
CCc1ccccc1N1CSC2=C(C#N)C(c3ccccc3F)CC(=O)N2C1 (configuration not stated)	eIF4H FP inh 78, PABP polyA inh active, PHOSPHO1 inh 61
COc1ccc(NC(=O)CC2C(=O)N(Cc3ccccc3)C(=S)N2CCN2CCOCC2)cc1 (configuration not stated)	Efa HMGR inh 11
O=c1[nH]c(SCCc2ccccc2)nc2c1CCC2	none (no result: eIF4H FP inh, PABP polyA inh, PHOSPHO1 inh, Efa HMGR inh)
O=[N+]([O-])/C(C(=C(Cl)Cl)N1CCN(Cc2ccccc2)CC1)=C1\NCCN1Cc1ccc(Cl)nc1	none
Nc1ccn(-c2ncc(C(F)(F)F)cc2Cl)c(=O)n1	none
Clc1ccc(CN2CCN(c3ncccn3)CC2)c(Cl)c1	none (no result: Efa HMGR inh)
Nc1nnc(SCc2ccccc2Cl)s1	eIF4H FP inh 7.2, PABP polyA inh active
COc1ccc(C(=O)N2CCC(n3nccc3NC(=O)C3CC3)CC2)c(OC)c1OC	none (no result: Efa HMGR inh)
Cn1nccc1C(=O)N1CCCC(N2CCN(Cc3ccc4c(c3)OCO4)CC2)C1 (configuration not stated)	PHOSPHO1 inh 61 (no result: Efa HMGR inh)
CCC(Sc1ccc2nnc(-c3ccc(F)cc3)n2n1)C(=O)OC (configuration not stated)	none
O=S(=O)(NCCCCNS(=O)(=O)c1ccc(F)cc1)c1ccc(F)cc1	none (no result: eIF4H FP inh, PABP polyA inh, PHOSPHO1 inh, Efa HMGR inh)
CCn1c(COc2cccc(C)c2)nnc1SCC(=O)N1CCCC1	none
N#CCCN/N=C(/Cc1nc2ccccc2[nH]1)c1ccc(Cl)cc1	Efa HMGR inh 9.9 (no result: PABP1 MLLE inh)
CCOc1ccc(C(=O)NCC(=O)OCc2cc([N+](=O)[O-])cc3c2OCOC3)cc1OCC	none
CCN(CC1CCCO1)C(=O)C1CCN(C2CCN(Cc3ccccc3C)CC2)CC1 (configuration not stated)	none (no result: Efa HMGR inh)
O=[N+]([O-])c1ccc(Sc2n[nH]c(-c3ccc(Cl)cc3Cl)n2)nc1	PHOSPHO1 inh 67
Cc1ccc(NC(=O)CSc2nc(=O)n(CCN(C)C)c3c2CCCC3)cc1Cl	none (no result: eIF4H FP inh, PABP polyA inh, PHOSPHO1 inh, Efa HMGR inh)
Cc1ccc(-c2cc(C(F)F)n3ncc(C(=O)Nc4ccc(S(=O)(=O)Nc5ccccc5C)cc4)c3n2)cc1	Efa HMGR inh 10
CCn1c(SCC(=O)O)nnc1-c1ccc2[nH]c(C)c(C)c2c1	none
CCOC(=O)c1c(NC(=O)c2ccccc2)sc2c1CCc1ccccc1-2	PABP1 MLLE inh 43
NC(CO)(CO)COCc1ccccc1	PABP polyA inh active
N#CC1(C#N)C(C(N)=O)C1c1ccccc1 (configuration not stated)	none
Cc1ccc(C)c(S(=O)(=O)N2CCN(CC(=O)N3CCc4ccccc4C3)CC2)c1	none
CC(C)N1CCN(C(=O)c2ccc(OC3CCN(CCc4ccccc4)CC3)cc2)CC1	none (no result: Efa HMGR inh)
Cc1ccccc1CNS(=O)(=O)c1c(C(=O)N2CCCCC2)c(C)n(C)c1C	none (no result: Efa HMGR inh)
Cc1ccc(NC(=O)CCNC(=O)N2CC(=O)Nc3ccccc32)cc1Cl	none (no result: eIF4H FP inh, PABP polyA inh, PHOSPHO1 inh, Efa HMGR inh)
Cc1csc(SC(C)C(=O)NCC2CCCO2)n1 (configuration not stated)	none (no result: eIF4H FP inh, PABP polyA inh, PHOSPHO1 inh, Efa HMGR inh)
Cc1ccc(CSc2sc(C(=O)c3ccccc3)c(N)c2C#N)cc1	PHOSPHO1 inh 97
CCN1C[C@@H]2[C@@H]3C(=O)N(C)C(=O)[C@@H]3[C@](C)(C1=O)N2C(=O)c1ccc(Cl)c(Cl)c1	none (no result: eIF4H FP inh, PABP polyA inh, PHOSPHO1 inh, Efa HMGR inh)
C=C(C)C(=O)Nc1cccc(C2=NOC3(C2)C[C@H](C(N)=O)N(C(=O)COc2ccc(Cl)cc2)C3)c1 (some centres not stated)	eIF4H FP inh 86, PABP polyA inh active (no result: Efa HMGR inh)
